Assay outcomes (PubChem)
Most compounds without a hit are left out; they make up all but 4.6% or so of the library.
ssDAF12 agonist: S. stercoralis DAF-12 activation, primary screen. HEK293 ssDAF-12/GRIP1 lit1-tk-luc reporter, luminescence; % of 3 µM dafachronic acid response. AID 652126. 1% of 370,000 active. activation, % at 6.8 µM;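 active = activation above the mean over all tested compounds plus 3 SD, cut at about 0.9% in these data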
Wee1 stabilizer: blocks degradation of human Wee1 kinase; 1.2% of 220,000 active; P30291; HeLa Luc-Wee1K328M stability, luciferase luminescence; 100% = proteasome inhibitor MG132 effect; AID 1321; reporter increase, % at 5 µM;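 active = activation above the mean of all tested compounds plus 3 SD, set per screening run, cut at about 8.8% in these data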;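 note: cells exposed to compound for 20 h before luminescence read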
Target sequence (P30291 whole entry K328M): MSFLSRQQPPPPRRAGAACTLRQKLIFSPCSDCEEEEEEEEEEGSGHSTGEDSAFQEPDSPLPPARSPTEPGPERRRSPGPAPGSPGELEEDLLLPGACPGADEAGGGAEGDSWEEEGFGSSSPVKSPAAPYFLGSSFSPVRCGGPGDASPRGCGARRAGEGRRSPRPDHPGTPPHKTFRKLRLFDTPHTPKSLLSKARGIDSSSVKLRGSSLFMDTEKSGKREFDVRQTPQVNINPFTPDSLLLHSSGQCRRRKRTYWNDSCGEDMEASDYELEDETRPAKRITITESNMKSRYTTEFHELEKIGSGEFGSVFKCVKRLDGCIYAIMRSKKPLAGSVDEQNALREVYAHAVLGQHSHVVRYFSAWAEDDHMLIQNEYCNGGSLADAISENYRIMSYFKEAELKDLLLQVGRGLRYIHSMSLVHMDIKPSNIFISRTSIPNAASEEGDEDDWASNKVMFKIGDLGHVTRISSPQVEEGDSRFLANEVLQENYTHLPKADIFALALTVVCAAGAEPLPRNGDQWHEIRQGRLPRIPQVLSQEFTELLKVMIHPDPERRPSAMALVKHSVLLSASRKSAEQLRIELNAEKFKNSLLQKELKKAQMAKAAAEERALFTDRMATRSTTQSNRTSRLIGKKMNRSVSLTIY
DAX1 inh-1: blocks DAX1 repression of SF-1 activated StAR promoter; HEK293T StAR-luciferase reporter, SF-1/DAX-1 repression relief; inhibition, % at 6.8 µM; 1.1% of 370,000 active; AID 652010;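 active = inhibition above the mean over all tested compounds plus 3 SD, cut at about 3.6% in these data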;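 note: higher inhibition means more luminescence from relief of DAX-1 repression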
DAX1 inh-2: NR0B1 (DAX1) inhibition; P51843; HEK293 Gal4-DAX1 luciferase reporter, luminescence; inhibition, % at 6.75 µM; 0.99% of 340,000 active; AID 504766;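 active = inhibition above the mean over all tested compounds plus 3 SD, cut at about 4.2% in these data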;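 note: inhibition shows as a rise in luminescence from relieved DAX1 repression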
hcDAF12 agonist: activates DAF-12 receptor from parasite H. contortus | activation, % at 6.8 µM | 1.4% of 370,000 active | AID 652067 | HEK293 hcDAF-12 lit1-tk-luc reporter, luminescence; 0% DMSO, 100% Δ7-dafachronic acid;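 active = activation above the mean of all tested compounds plus 3 SD, cut at about 5.5% in these data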
hgDAF-12 ag: activates the H. glycines DAF-12 receptor ligand-binding domain. HEK293 GAL4-hgDAF12 UAS-luciferase reporter, agonist luminescence; normalized to butyrate control. activation, % at 6.8 µM. 1.8% of 370,000 active. AID 687014;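 active = activation above a cutoff set at the mean of all screened compounds plus 3 SD, cut at about 10% in these data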
LXRb hcDAF ctr: counter-screen for hcDAF-12 agonists: agonists of human LXR-beta; 3,400 tested, under 10 active; activation, % at 6.8 µM; HEK293 Gal4-LXR tk-luc reporter, luminescence, 24 h; normalized: DMSO 0%, positive control 100%; AID 743027; shares compounds with hcDAF12 agonist;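 active = mean percent activation of the reporter above a cutoff set as the average over tested compounds plus their standard deviation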
hcDAF12 conf: hcDAF-12 agonism, confirmation assay | shares compounds with hcDAF12 agonist | HEK293 hcDAF-12 lit1-tk-luc reporter, luminescence; % of Δ7-dafachronic acid response | activation, % at 6.8 µM | 61% of 3,400 active;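 active = mean activation across triplicate tests above the threshold derived from the earlier primary screen, cut at about 5.5% in these data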
Each line names hits and unclear results; the compound was inactive in the other large screens (follow-up assays come after a bar, where shown).

O=C/C(=C\Nc1ccccn1)c1nc2cc(Cl)ccc2o1	ssDAF12 agonist 0.9, hcDAF12 agonist 6.8 | LXRb hcDAF ctr inactive | hcDAF12 conf inactive
CC(C)=NNc1nc(-c2ccccc2)cs1	hcDAF12 agonist 7.2 | LXRb hcDAF ctr inactive | hcDAF12 conf inactive
Cc1cccc(-c2noc(-c3ccc(Cl)cc3[N+](=O)[O-])n2)c1	hcDAF12 agonist 8.9, hgDAF-12 ag 13 | LXRb hcDAF ctr inactive | hcDAF12 conf 7.7
COC(=O)C1=C(C)N(C)C(=NCc2cc(OC)c(OC)c(OC)c2)NC1c1cccc(Cl)c1 (centres undefined)	none (no result: Wee1 stabilizer, DAX1 inh-2)
CC(=O)Nc1ccc(-c2ccnc3c2CC(C)(C(=O)NCc2ccc(F)c(F)c2)O3)cc1 (centres undefined)	none (no result: Wee1 stabilizer, DAX1 inh-2)
O=c1cc(O)nc(SCc2ccccc2)[nH]1	hcDAF12 agonist 6.7 | LXRb hcDAF ctr inactive | hcDAF12 conf inactive
CCNC(=S)Nc1cccc(NC(=O)c2ccccc2O)c1	none
O=C(O)C1Cc2ccccc2CN1C(=O)c1ccccc1 (centres undefined)	none
O=C(COC(=O)c1cc(Br)ccc1O)NNC(=O)c1cccs1	none (no result: Wee1 stabilizer)
O=C(COc1ccc2c(c1)OCO2)Nc1nccs1	ssDAF12 agonist 1.1, hcDAF12 agonist 7.5, hgDAF-12 ag 11 (no result: Wee1 stabilizer) | LXRb hcDAF ctr inactive | hcDAF12 conf 6.0
O=C1CCC(=O)N1c1ccc(-c2nc3ccccc3s2)cc1	hcDAF12 agonist 7.3 | LXRb hcDAF ctr inactive | hcDAF12 conf 9.5
CCOC(=O)c1ccc(NS(=O)(=O)CC)cc1	none
CCCSc1nnc(-c2ccccc2N)c(=O)[nH]1	hcDAF12 agonist 7.1 | LXRb hcDAF ctr inactive | hcDAF12 conf 7.2
O=C(NC(=S)NCc1ccccc1)c1ccccc1F	none
Cc1cccc(C)c1NC(=O)C1CCN(c2ncccn2)CC1	none (no result: Wee1 stabilizer, DAX1 inh-2)
CC(=O)Nc1cccc(N/C=C(\C=O)c2nc3ccccc3o2)c1	ssDAF12 agonist 1.0, hcDAF12 agonist 9.6 | LXRb hcDAF ctr inactive | hcDAF12 conf 9.4
CCOC(=O)c1c(NC(=O)COC(=O)c2cnccn2)sc(C)c1C	none (no result: Wee1 stabilizer)
O=C1[C@H]2C[C@@]3(n4ccc5ccccc54)c4ccccc4N(S(=O)(=O)c4ccccc4)[C@H]3N2C(=O)CN1Cc1ccccc1	none (no result: Wee1 stabilizer, DAX1 inh-2)
O=C1c2ccccc2-c2nnc(-c3ccccc3)cc21	ssDAF12 agonist 1.8, hcDAF12 agonist 7.6 | LXRb hcDAF ctr inactive | hcDAF12 conf 6.0
C/C(=N\Nc1nc2c(s1)CCCC2)c1ccccc1	ssDAF12 agonist 1.4, hcDAF12 agonist 7.4 | LXRb hcDAF ctr inactive | hcDAF12 conf 11
COc1cccc(COC(=O)C(Cc2ccccc2)NC(=O)c2ccco2)c1 (centres undefined)	none (no result: Wee1 stabilizer)
CC(=O)/C=C/c1ccc2ccccc2n1	hcDAF12 agonist 8.2 | LXRb hcDAF ctr inactive | hcDAF12 conf inactive
Fc1cccc2sc(Nc3nc4cc5c(cc4s3)OCCO5)nc12	hcDAF12 agonist 10 | LXRb hcDAF ctr inactive | hcDAF12 conf 20
Clc1ccc(CNCC2CCCO2)cc1 (centres undefined)	none (no result: Wee1 stabilizer)
CCCCOc1ccc(Cc2c(Cl)nc(SC)nc2N2CCOCC2)cc1	none
O=C1CC(c2ccco2)Sc2nc3ccccc3n21 (centres undefined)	ssDAF12 agonist 2.8, hcDAF12 agonist 9.8 | LXRb hcDAF ctr inactive | hcDAF12 conf 10
O/C(=C\c1ccc2ccccc2n1)c1ccncc1	ssDAF12 agonist 1.2, hcDAF12 agonist 8.6, hgDAF-12 ag 12 (no result: Wee1 stabilizer) | LXRb hcDAF ctr inactive | hcDAF12 conf 12
O=C(Nc1ccc(Cl)cn1)c1ccc2ccccc2n1	ssDAF12 agonist 1.4, hcDAF12 agonist 7.8 | LXRb hcDAF ctr inactive | hcDAF12 conf 17
N#C/C(=C\c1ccc(-c2ccc(C(=O)O)cc2)o1)C(=O)Nc1ccc(F)cc1	hcDAF12 agonist 6.9 (no result: Wee1 stabilizer) | LXRb hcDAF ctr inactive | hcDAF12 conf inactive
Cc1cccc(/C=C2\CCC(=C3SCCCS3)C2=O)c1	hcDAF12 agonist 7.5 | LXRb hcDAF ctr inactive | hcDAF12 conf 7.6
O=C(Nc1ccccc1)C1=C[C@@H](c2ccc(Br)cc2)C[C@@H](OCCCCO)O1	none
Cc1ccc(CNc2nc3ccccc3s2)s1	ssDAF12 agonist 1.0, DAX1 inh-1 4.0, hcDAF12 agonist 10 | LXRb hcDAF ctr inactive | hcDAF12 conf 12
O=C(CSc1ccc2ccccc2n1)c1ccccc1	ssDAF12 agonist 1.4, hcDAF12 agonist 9.3 | LXRb hcDAF ctr inactive | hcDAF12 conf 8.2
COc1ccccc1S(=O)(=O)N(C)C[C@@H]1OCc2cnnn2CCCC(=O)N([C@H](C)CO)C[C@@H]1C	none (no result: Wee1 stabilizer)
CCc1ccc(/C=C/C(=O)C2C(=O)c3ccccc3C2=O)cc1	ssDAF12 agonist 1.0, hcDAF12 agonist 8.8 | LXRb hcDAF ctr inactive | hcDAF12 conf 5.9
CN1CCN(S(=O)(=O)c2cccc(C(=O)N(C)CC(=O)Nc3ccc(F)c(F)c3F)c2)CC1	none (no result: Wee1 stabilizer)
Cn1nc(-c2ccc(Cl)cc2)c2cc(C(=O)NCCCN3CCCC3)sc21	hcDAF12 agonist 9.5 | LXRb hcDAF ctr inactive | hcDAF12 conf 6.5
Cc1ccc(S(=O)(=O)CCC(=O)OCC(=O)c2cc(C)ccc2C)cc1	none (no result: Wee1 stabilizer)
COc1ccc2c(COC(=O)[C@@H]3CCCN3S(=O)(=O)c3ccc(Cl)cc3)cc(=O)oc2c1	none (no result: Wee1 stabilizer)
Cc1ccc(Nc2nc(CSc3nnc(-c4ccccc4C)n3C)cs2)cc1	hcDAF12 agonist 6.8 | LXRb hcDAF ctr inactive | hcDAF12 conf inactive
Clc1ccc(/C=C/c2nc3ccccc3[nH]2)c(Cl)c1	ssDAF12 agonist 1.2, hcDAF12 agonist 12 | LXRb hcDAF ctr inactive | hcDAF12 conf 17
Cc1ccc(N2C(=O)N(CC(=O)N3c4ccccc4CC3C)C(=O)C2C)cc1 (centres undefined)	none (no result: Wee1 stabilizer)
O=C1C(O)CCN1Cc1ccccc1 (centres undefined)	none (no result: Wee1 stabilizer)
O=C(CNC(=O)c1cccs1)c1ccc([N+](=O)[O-])cc1	none
CC(C)CNC(=O)OCc1cn(Cc2ccccc2C(F)(F)F)nn1	none (no result: Wee1 stabilizer, DAX1 inh-2)
c1ccc2[nH]c(COCc3nc4ccccc4[nH]3)nc2c1	none (no result: Wee1 stabilizer, DAX1 inh-1, DAX1 inh-2)
c1ccc(CSc2cc3ccccc3[nH]2)cc1	hcDAF12 agonist 10 (no result: Wee1 stabilizer) | LXRb hcDAF ctr inactive | hcDAF12 conf 11
Cc1ccccc1NC(=O)Cc1nc(COC(=O)CSc2ccc(F)cc2)cs1	none (no result: Wee1 stabilizer)
COC(=O)[C@H](CC(C)C)N(Cc1cn(Cc2ccc(C)cc2)nn1)S(=O)(=O)c1ccccc1Br	none (no result: Wee1 stabilizer, DAX1 inh-2)
c1ccc2sc(NCC3CCCO3)nc2c1 (centres undefined)	Wee1 stabilizer 9.4, DAX1 inh-1 4.2, hcDAF12 agonist 8.2 | LXRb hcDAF ctr inactive | hcDAF12 conf inactive
COC(=O)c1c[nH]n2c(=O)c(Cl)c(C)nc12	hcDAF12 agonist 8.7 | LXRb hcDAF ctr inactive | hcDAF12 conf inactive
COC(=O)c1cc(-c2ccc(C(C)(C)C)cc2)c(=O)n2c1CCC2	hcDAF12 agonist 7.1 (no result: Wee1 stabilizer, DAX1 inh-2) | LXRb hcDAF ctr inactive | hcDAF12 conf inactive
